From the supplement of paper PMC6555819

Columns and labels:
Experiment in all cases: PBM binding z-score (relative to random genomic background probes); higher = stronger binding; sequences stand for … in GC…GCGATTGACAGCGTAGAATGAAGG
[1] = system: FXR:RXRa (NR concentration 270 nM, RXRa partner concentration 90 nM)
Outline: (§1)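 Binding z-scores take random background probes as their reference. They come from custom Agilent 4×180K protein-binding microarrays incubated 1 h with ligand-free nuclear receptor dimers, with antibodies against each partner (one per run) detecting binding. Scanned fluorescence was regression-normalized.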

[2] = system: LXRa:RXRa (NR concentration 270 nM, RXRa partner concentration 90 nM)
Outline: as §1

[3] = system: LXRa homodimer (NR concentration 270 nM)
Outline: as §1

[4] = system: LXRb:RXRa (NR concentration 270 nM, RXRa partner concentration 90 nM)
Outline: as §1

[5] = system: LXRb homodimer (NR concentration 270 nM)
Outline: as §1

[6] = system: PPARa:RXRa (NR concentration 270 nM, RXRa partner concentration 90 nM)
Outline: as §1

[7] = system: PPARg:RXRa (NR concentration 180 nM, RXRa partner concentration 90 nM)
Outline: as §1

[8] = system: PPARg:RXRa 270nM:90nM, anti-RXR (NR concentration 270 nM, RXRa partner concentration 90 nM)
Outline: as §1

[9] = system: PPARg:RXRa 30nM:10nM, anti-RXR (NR concentration 30 nM, RXRa partner concentration 10 nM)
Outline: as §1

[10] = system: PPARg:RXRa 90nM:30nM, anti-RXR (NR concentration 90 nM, RXRa partner concentration 30 nM)
Outline: as §1

[11] = system: PPARg:RXRa DBDmut IVT, anti-RXR (DBD mutation: RXRa K156A/R161A, NR concentration 270 nM, RXRa partner concentration 90 nM)
Outline: as §1

[12] = system: PPARg:RXRa IVT, anti-PPARg (NR concentration 270 nM, RXRa partner concentration 90 nM)
Outline: as §1

[13] = system: PPARg DBDmut:RXRa IVT, anti-PPARg (DBD mutation: PPARg1 K132A/R137A, NR concentration 270 nM, RXRa partner concentration 90 nM)
Outline: as §1

[14] = system: PPARg DBDmut IVT, anti-PPARg (DBD mutation: PPARg1 K132A/R137A, NR concentration 270 nM)
Outline: as §1

[15] = system: PPARg homodimer (NR concentration 180 nM)
Outline: as §1

[16] = system: PXR:RXRa (NR concentration 270 nM, RXRa partner concentration 90 nM)
Outline: as §1

[17] = system: PXR homodimer (NR concentration 270 nM)
Outline: as §1

[18] = system: RARa:RXR (NR concentration 270 nM, RXRa partner concentration 90 nM)
Outline: as §1

[19] = system: RARa homodimer (NR concentration 270 nM)
Outline: as §1

[20] = system: RARb:RXRa (NR concentration 270 nM, RXRa partner concentration 90 nM)
Outline: as §1

Sequence	PBM binding z-score [1]	PBM binding z-score [2]	PBM binding z-score [3]	PBM binding z-score [4]	PBM binding z-score [5]	PBM binding z-score [6]	PBM binding z-score [7]	PBM binding z-score [8]	PBM binding z-score [9]	PBM binding z-score [10]	PBM binding z-score [11]	PBM binding z-score [12]	PBM binding z-score [13]	PBM binding z-score [14]	PBM binding z-score [15]	PBM binding z-score [16]	PBM binding z-score [17]	PBM binding z-score [18]	PBM binding z-score [19]	PBM binding z-score [20]
ACAATTAGTTGAGACGAGGGCAACCGATAGGTTG	0.779	0.374	0.178	0.228	-0.183	0.503	0.794	0.375	0.274	0.45	-0.0279	0.475	0.916	0.299	0.566	1.37	0.711	1.13	0.878	1.14
ATCGAAAGGTCGAGGTGAGTAAAGAGAAAGGGAA	4.14	3.26	0.0324	2.59	0.664	4.57	3.27	3.83	1.09	2.5	0.198	1.99	1.11	0.693	1.75	2	0.184	2.88	0.627	3.95
ACAGACAGGCGAGTGAAGGTAACTCAGCTGGACG	0.222	-0.221	-0.463	-0.649	-0.426	-0.25	0.686	-0.142	-0.453	-0.153	-0.427	-0.121	0.466	-0.29	0.0641	-0.279	-0.674	0.193	-0.258	0.0266
TCATATAGGTAAACAGGTGAAATTCCGTAAGTTA	1.25	1	0.35	1.2	-0.0512	2.32	2.75	3.22	4.19	3.8	4.59	4.41	1.27	1.49	1.3	1.03	0.625	1.67	2.19	0.689
AGTCACAGTTCACTAGGTAACGTAAGATTCAGCT	0.936	1.66	0.659	1.19	0.166	2.84	2.96	3.17	1.06	2.12	2.42	3.71	1.36	0.988	1.05	1.35	0.619	1.25	0.737	2.31
CCCAGTTGGTCAAGGTCACACACGCTATAGGTAC	4.07	4.03	2.72	3.8	0.738	4.18	3.3	3.56	1.14	2.57	1.74	3.31	2.05	0.443	4.04	4.46	3.52	4.63	2.32	4.24
GCGACTGGGGCATAAGCAGGTTACCATAACTTAA	-0.0719	0.177	-0.305	0.583	-0.304	1.24	1.62	2.1	0.29	1.26	3.36	3.18	-0.0704	-1.04	0.497	0.0393	-0.431	0.498	-0.34	0.653
ATCTCTAGGAAACCAAGTTCAGTGAATGCCGAAC	0.256	0.434	0.599	0.317	0.4	0.151	-0.0218	0.0648	0.0428	0.082	-0.471	0.0982	0.852	0.501	0.854	1.17	1.48	0.595	1.12	0.938
CCTCGGAAGACAGAAGGTCAGAGCTGTCCGCTTT	0.995	1.6	0.422	1.25	-0.462	1.69	-0.302	0.238	-0.803	-0.38	-0.276	-0.376	-1.12	-1.96	1.82	1.38	-0.0252	1.89	0.512	2.33
GCTAGCAGGCCATTTGGGTCACTCACTGACGGGC	0.237	-0.137	-0.55	-0.212	-0.64	1.16	0.358	0.596	-0.357	0.202	2.26	2.51	-1.21	-1.1	0.122	0.354	-0.0107	0.762	-0.483	1.45
CCTACTGGGCCTTCAGGTCATTGATATCAACGTT	1.24	0.751	0.919	1.3	-0.3	1.93	0.682	1.85	0.024	1.09	2.17	2.64	0.207	0.0216	1.5	1.47	0.552	1.5	-0.361	1.7
TAGCCTAGGTCTTGCGGGCCAGTATAGTGTCGGC	-0.844	-0.906	-0.807	-1.17	-1.2	-0.636	-0.663	-0.775	-0.745	-1.05	-0.581	-0.0643	-0.303	-0.84	-1.39	-1.05	-1.29	-0.863	-1.17	-0.327
ATCTCTAGGTAAAAGTTCAATGAATCCCGAGGAT	1.81	2.65	2.7	2.03	1.14	4.88	8.83	8.49	8.81	9.69	2.16	4.28	1.95	1.61	2.08	3.09	2.8	2.86	1.09	2.64
GCGACTGGGGCCAAGCAGGTTACCATAAGGTTGG	-0.268	-0.471	-0.686	-0.129	-1.37	0.516	0.164	-0.27	-0.91	-0.642	-0.26	-0.0452	-0.943	-1.96	-0.242	-0.00892	-0.184	0.223	-1.01	1.14
CCTTGCGGGTCACGAGGTTATAGCACGACGAGCG	6.38	4.25	0.382	3.71	-0.139	5.87	7.48	6.95	4.06	5.86	5.74	6.59	3.45	2.14	3.48	4.41	0.214	6.01	0.851	4.47
